Values joined by “and” are separate entries in the source; they are usually repeats but may differ in a detail not shown here. Equal values may be shown once. Results filed as inconclusive are left out. Where a call stands in place of a potency, no number is given. Unmarked numbers belong to inactive results. Active and inactive are the calls of the source. Calls follow the shape of the dose curve; as a rule, active = well fitted cell-killing curve with a large enough effect in the repeat runs; inconclusive = weak or mixed curves, or effect the other way; inactive = flat fitted curve, though single readings scatter.
Experiment: qHTS assay to identify small molecule agonists of the constitutive androstane receptor (CAR) signaling pathway - cell viability counter screen (AID 1224836); also: nearly all actives have a fitted effect of over 45% in size
Conditions: HepG2-CYP2B6-hCAR viability, CellTiter-Fluor, 23 h, PK11195 added to every well; series mostly up to 92.4 µM; viability change, negative = cytotoxic: at the top concentration
Excerpt: U.S. Tox21 Program National Center for Advancing Translational Sciences [NCATS] NIH Chemical Genomics Center [NCGC] U.S. Environmental Protection Agency [EPA] National Institutes of Environmental Health Sciences [NIEHS] National Toxicology Program [NTP] U.S. Food and Drug Administration [FDA] Tox21 Assay Overview: The constitutive androstane receptor (CAR) is a nuclear receptor which regulates multiple drug metabolizing enzymes (DMEs) and transporters. Activating CAR will generally increase the transcription and subsequent translation of CYP2B6 and CYP3A4. These two DMEs represent about 50% of the drug metabolizing potential in the body. […] Recently, there have also been studies performed indicating CARs role in energy metabolism and cancer therapy. Therefore, inducing CARs activity could have a potential effect on diabetes and cancer. Identifying environmental toxins and compounds which modulate CAR, through the use of the Tox21 10K compound collection, will be an important step in determining the toxicity and potential therapeutic effects these factors will have on the human body. To differentiate true CAR agonists from cytotoxic substances, the assay is multiplexed with a cell viability assay.
Tox21 Assay Protocol Summary: A double-stable (hCAR and CYP2B6-2.2kb) transfected cell line, derived from human hepatoma (HepG2) cells, was utilized for the duration of the quantitative high-throughput screens. The HepG2-CYP2B6-hCAR cells were dispensed at 2500 cells/4 uL/well in 1536-well white solid bottom plates using a Multidrop Combi. After the assay plates were incubated at 37 C/5% CO2 for 4 hrs, 23 nL of compounds at 15 concentrations (from 5-48 columns) or positive control (from 1 to 4 columns) were transferred to the assay plates using a Pintool station. One uL of PK11195 (final concentration = 0.75 uM) was added, using a Flying Reagent Dispenser, inside each well. After a 23 hr incubation period at 37 C/5% CO2, 1 uL of CellTiter-Fluor reagent was added into each well of the assay plates using a Flying Reagent Dispenser. The fluorescence intensity in the plates was then measured using a ViewLux plate reader.
In the case of `CN(C)c1nc(N(C)C)nc(N(C)C)n1`, the Potency is reported as “inactive”. In the case of `O=c1oc(=O)c2cc3c(=O)oc(=O)c3cc12`, the Potency is reported as “inactive”. With `OCCO` the Potency was “inactive”. In the case of `C/C=C/C(=O)O`, the Potency is reported as “inactive”. In the case of `COc1ccc(C(=O)CC(=O)c2ccc(C(C)(C)C)cc2)cc1`, the Potency is reported as “inactive”. In the case of `O=C(OCc1ccccc1)c1ccccc1O`, the Potency is reported as “inactive”. In the case of `O=C1c2cccc(O)c2C(=O)c2c(O)cccc21`, the Potency is reported as “inactive”. In the case of `Nc1ccc(Nc2ccccc2)cc1`, the Potency is reported as “inactive”. For `CCCCOCCOCCOCCO`, the Potency was “inactive”. In the case of `CC(=O)c1ccccn1`, the Potency is reported as “inactive”. In the case of `CC(C)OC=O`, the Potency is reported as “inactive”. With `c1ccc2sc(SSN3CCOCC3)nc2c1` the “viability change, negative = cytotoxic” value was -17.6%. In the case of `C=C(C)C1CC=C(C)CC1` (stereo not given), the Potency is reported as “inactive”. In the case of `COC(=O)Nc1nc2ccc(S(=O)c3ccccc3)cc2[nH]1` (stereo not given), the Potency is reported as “inactive”. For `Cc1c(OCC(F)(F)F)ccnc1CS(=O)c1nc2ccccc2[nH]1` (stereo not given), the Potency was “inactive”. With `CC(C)=CCCC(C)CCO` (stereo not given) the Potency was “inactive”. For `Nc1ncnc2nc[nH]c12`, the Potency was “inactive”. With `COc1c(Cl)c(Cl)c(Cl)c(Cl)c1Cl` the Potency was “inactive”. In the case of `Cn1cnc([N+](=O)[O-])c1Sc1ncnc2nc[nH]c12`, the Potency is reported as 6.82 µM (active). For `c1ccc2c(c1)Oc1ccccc1S2`, the Potency was “inactive”. With `O=C(Nc1ccc([N+](=O)[O-])cc1Cl)c1cc(Cl)ccc1O` the Potency was 6.86 µM (active) and 4.61 µM (active). For `CCCCC(CC)COP(=O)(OCC(CC)CCCC)OCC(CC)CCCC` (stereo not given), the Potency was “inactive”. In the case of `O=C1OC2(c3cc(Br)c(O)c(Br)c3Oc3c2cc(Br)c(O)c3Br)c2c(Cl)c(Cl)c(Cl)c(Cl)c21`, the Potency is reported as 13.7 µM (active) and 37.1 µM (active). With `CC1=CCC(C(C)(C)O)CC1` (stereo not given) the Potency was “inactive”. In the case of `COc1cc([C@@H]2c3cc4c(cc3[C@H](O)[C@H]3COC(=O)[C@H]23)OCO4)cc(OC)c1OC`, the “viability change, negative = cytotoxic” value is reported as -7.41%. For `c1ccc(Nc2ccccc2)cc1`, the Potency was “inactive”. In the case of `Cc1ncc[nH]1`, the Potency is reported as “inactive”. In the case of `NC=O`, the Potency is reported as “inactive”. For `CCCC(=O)O`, the Potency was “inactive”. With `CC(=O)Oc1ccccc1C(=O)Nc1ncc([N+](=O)[O-])s1` the Potency was 19.7 µM (active) and 21.1 µM (active). For `O=C(O)c1ccccc1Nc1cccc(C(F)(F)F)c1`, the Potency was “inactive”. In the case of `COC(=O)CCC(=O)OC`, the Potency is reported as “inactive”. In the case of `CCCCNS(=O)(=O)c1ccccc1`, the Potency is reported as “inactive”. For `CCCCOCCOCCO`, the Potency was “inactive”. In the case of `C=CC(C)(CCC=C(C)C)OC(C)=O` (stereo not given), the Potency is reported as “inactive”. For `CCC(C)(O)CCCC(C)C` (stereo not given), the Potency was “inactive”. In the case of `O=P(O)(O)O`, the Potency is reported as “inactive”. In the case of `COC(=O)C1=C(C)NC(C)=C(C(=O)OCCN(C)Cc2ccccc2)C1c1cccc([N+](=O)[O-])c1` (stereo not given), the Potency is reported as 48.3 µM (active). For `Oc1ccc(O)cc1`, the Potency was “inactive”. For `CC(C)OC(=O)C(C)(C)Oc1ccc(C(=O)c2ccc(Cl)cc2)cc1`, the Potency was “inactive”.

From PubChem BioAssay (Tox21)
Potency is read from the fitted curve at half-maximal effect.
